SMILES strings stand for the structures. “And” between values parts separate entries of the source, which are not always exact repeats. Equal entries are not always repeated. Compounds without any hit were thinned out: in the full panel of roughly 83,000, 20% have a hit.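 Assay: single dose, 48 h. Readout: percent growth (0 = no net growth; negative = cell death). Active: <10.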 The source made the active and inactive calls.

This assay has as its system MDA-MB-468 breast. Briefly: NCI-60 one-dose screen, 48 h (100 = growth as untreated, 0 = no growth, -100 = all killed). As to conditions: 10 µM unless noted.
For the molecule `N#CC(C(=O)/C(=N/NC(=O)c1ccccc1O)C(C#N)c1ccccc1)c1ccccc1` (stereo not given), the growth was 67.1% (inactive).
Next, `Cc1c(O)cnc2nn(-c3ccccc3)c(=N)n12`: 108% (inactive); `Cc1cc(-c2ccccc2)cc(C)n1`: 103% (inactive); `CCN1CCN(C(=O)[C@]23CCC(C)(C)C[C@@H]2C2=CC[C@@H]4[C@@]5(C)C/C(=C/c6cccnc6)C(=O)C(C)(C)[C@@H]5CC[C@@]4(C)[C@]2(C)CC3)CC1`: -6.42% (active).
The figure for `NC(CC(=O)O)C(=O)OCc1ccccc1` (stereo not given) is 89.4% (inactive); for `COC1=CC(=O)C[C@@H](C)[C@]12Oc1c(Cl)c(OC)cc(OC)c1C2=O` it is 76.8% (inactive).
Next, `COc1ccc2nc(-c3ccc(-n4cncc4-c4ccc(OC)c(N)c4)cc3)sc2c1`: 114% (inactive); `Cc1ccc(-c2nnc(COc3ccc(-c4nnc(N)s4)cc3)o2)cc1`: 72.7% (inactive).
Regarding `CS(=O)(=O)Nc1cc(-c2ccc3ncnc(Nc4cccc(Cl)c4F)c3c2)cnc1Cl`, the growth is -18.4% (active).
Next, `Cc1nn(-c2cccc(Cl)c2)c(C)c1N=Nc1ccc(Br)cc1`: 97.6% (inactive).
`Cc1ccc2cccc([N+](=O)[O-])c2n1`: the growth was 107% (inactive) and 100% (inactive).
The figure for `CCCCCCOc1ccc(/C=N/Nc2cc(C)nc3ccc(Br)cc23)cc1` is -78.6% (active).
Next, `CCCCCc1ccc(S(=O)(=O)N(C(C)=O)c2cccc(-c3csc(N(CCN4CCN(C)CC4)C(C)=O)n3)c2)cc1`: -10.9% (active); `COc1cc(C2CC(C3C(=O)N(C)C(=O)N(C)C3=O)=NN2c2cc(Cl)cc(Cl)c2)cc(OC)c1OC` (stereo not given): 84.5% (inactive).
Next, `COc1ccc(S(=O)(=O)NCCCNc2nccc(-c3c(-c4ccc(F)cc4)nc4sccn34)n2)cc1`: 61.2% (inactive); `C1CCN(c2nc(N3CCCCC3)nc(N3CCOCC3)n2)CC1`: 107% (inactive).
`COc1ccc(-c2cc3c(C)nc(N)nc3n(C3CCC(OCCO)CC3)c2=O)cn1` (stereo not given): the growth is -50% (active).
Next, `COC(=O)c1cc(Br)ccc1O`: 93% (inactive); `CCc1ccc(SC2c3ccc(N(CC)CC)cc3Oc3nc(N)c(C#N)c(N)c32)cc1` (stereo not given): -41% (active); `CNC(=O)c1cc(Oc2cccc3nc(NC(=O)Nc4ccc(F)cc4F)ccc23)ccn1`: 42.1% (inactive).
Take `O=C1Nc2cc(Cl)ccc2/C1=C\c1ccc(OCc2ccccc2)cc1`: the growth is 98.5% (inactive).
The figure for `CC1=C(C(=O)Nc2ccccc2)C(c2ccc3c(c2)OCO3)NC(=S)N1` (stereo not given) is 108% (inactive); for `Nc1nc(-c2cc3c(cc2Cl)NC(=O)/C3=C/c2ccccc2)cs1` it is 33.7% (inactive).
Next, `COc1ccc(/C=C(\C#N)c2cc3ccccc3n2S(C)(=O)=O)cc1`: 69.3% (inactive); `CCNC(=O)Oc1ccc(/C(=C(/CC)Cc2ccccc2)c2ccc(OCCN3CCOCC3)cc2)cc1`: 46.1% (inactive).
Next, `CC(C)c1ccc(C(=O)Nc2sc3cc(O)ccc3c2C#N)cc1`: 12.5% (inactive); `COc1ccc([C@@H]2c3[nH]c4ccccc4c3CC3C(=O)N(C4CCN(Cc5c(F)cccc5F)CC4)CC(=O)N32)c(OC)c1` (stereo not given in full): 40.6% [5.26 µM] (inactive); `Cc1cccc2c3c(sc12)C(c1ccc(Cl)cc1)c1c(nc(CC(=O)Nc2ccccc2)[nH]c1=O)O3` (stereo not given): 9.75% (active).
In the case of `CNCc1cccc2c1OCCOCCOCCC(C)S(=O)(=O)c1ccc(cc1)-c1cnc(N)c(n1)C(=O)N2` (stereo not given), the growth is 53.1% (inactive).
Next, `Clc1cccc(Cl)c1C(Nc1nc2ccccc2s1)Nc1nc2ccccc2s1`: 72.3% (inactive).
Next, `CN(C)CC/C=C1\c2ccccc2Sc2ccc(Cl)cc21`: 8.92% (active).
Next, `COC(=O)[C@H](NC(=O)C1(C)CCC[C@]2(C)[C@H]3C[C@H]4C(C(C)C)=C[C@]3(CC[C@@H]12)[C@@H]1C(=O)CCC(=O)[C@@H]14)C(C)C` (stereo not given in full): 101% (inactive).
Consider `O=Nc1c(-c2cccc([N+](=O)[O-])c2)nc2ncccn12`, for which the growth is 17.4% (inactive).
`O=C1C[C@H](c2ccccc2)[C@H](c2ccccc2)C1`: the growth was 99.2% (inactive).
The figure for `COc1cccc(-c2nnc(COc3ccc(-c4nc5ccc(C)cc5[nH]4)cc3OC)o2)c1` is 71% (inactive); for `Cn1cccc1-c1nc2c3c(ccc2[nH]1)C(=O)c1ccccc1C3=O` it is 10.9% (inactive); for `COc1ccc(C(C)C=O)cc1` (stereo not given) it is 134% (inactive).
Next, `CCc1c(C)c2cc3nc(NCc4ccccc4)oc3c(C)c2oc1=O`: 68.2% (inactive); `CNC(=O)c1cccnc1`: 106% (inactive); `COc1cc(Cl)cc(-c2nn(-c3cccc(NC(=O)Nc4ccc(Cl)c(C(F)(F)F)c4)c3)cc2-c2ccncc2)c1`: -14.4% (active).

These data come from PubChem BioAssay (NCI).
